Experimental data taken from PubChem BioAssay AID1345085 (National Center for Advancing Translational Sciences (NCATS), 2018).
Inconclusive results are not listed. Calls of active or inactive are those of the source. Calls come from the whole dose curve; as a rule, active = well fitted cell-killing curve with a large enough effect; inconclusive = small, poorly fitted or top-dose-only effect, or effect the other way; inactive = no such curve, though single readings can be large or run the other way.

Tested on: Hek293T
Assay: Confirmatory qHTS for gynecologic anti-cancer compounds from libraries of approved drugs and bioactive compounds; note: nearly all actives have a fitted effect of over 55% in size
Conditions: gynecologic cancer cell panel viability, ATPlite luminescence, 48 h; series mostly up to 57.6 µM
Procedure, shortened: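 Cells (1,000/well) plated 16 h, then exposed 48 h at 37 °C to 11 concentrations (1:3) from 57.5 uM to 0.977 nM. Viability by ATPlite luminescence after 15 min; IC50 derived, with HEK 293T used for selectivity index.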
Potency is the fitted concentration of half-maximal effect.

Row | Structure (SMILES) | Potency
1 | Cc1ccc(C(=O)Nc2ccc(CN3CCN(C)CC3)c(C(F)(F)F)c2)cc1C#Cc1cnc2[nH]ncc2c1 | 21700 nM (active)
2 | C[C@@]1(C(=O)Nc2ccc(F)nc2)CCCN1c1nc(Nc2cc(C3CC3)[nH]n2)c2cccn2n1 | inactive
3 | CC1=C(CO)C(=O)O[C@@H]([C@@H](C)[C@H]2CC[C@H]3[C@@H]4C[C@H]5O[C@]56[C@@H](O)C=CC(=O)[C@]6(C)[C@H]4CC[C@]23C)C1 | 2370 nM (active)
4 | CS(=O)(=O)c1ccc(C(=O)Nc2ccc(Cl)c(-c3ccccn3)c2)c(Cl)c1 | inactive
5 | CN(c1nccc(=O)[nH]1)C1CCN(c2nc3ccccc3n2Cc2ccc(F)cc2)CC1 | inactive
6 | Cn1cc(-c2[nH]c3cc(NC(=O)[C@H](N)C4CCCCC4)cc4c3c2C=NNC4=O)cn1 | 432 nM (active)
7 | O=C(O)c1ccc(Nc2ncc3c(n2)-c2ccc(Cl)cc2C(c2c(F)cccc2F)=NC3)cc1 | inactive
8 | CN(C)CC/C=C1\c2ccccc2COc2ccccc21 | inactive
9 | C[C@@H](Oc1cc(-c2cnn(C3CCNCC3)c2)cnc1N)c1c(Cl)ccc(F)c1Cl | 21700 nM (active)
10 | COc1cc2c(Oc3ccc(-c4cnc(Nc5ccc(F)cc5)n(C)c4=O)cc3F)ccnc2cc1OCCCN1CCOCC1 | 15300 nM (active)
11 | NC(=O)c1cnc(-c2ccc(C3(N)CCC3)cc2)c(-c2ccccc2)c1 | 21700 nM (active)
12 | Cc1ccc(C(N)=O)cc1Nc1nccc(-c2cn(C(C)C)c3cnccc23)n1 | 13700 nM (active)
13 | COc1ccc2c(c1OC)C(=O)O[C@@H]2[C@H]1c2c(cc3c(c2OC)OCO3)CCN1C | inactive
14 | CC(C)CC(=O)Nc1n[nH]c2c1CN(C(=O)C1CCN(C)CC1)C2(C)C | 1370 nM (active)
15 | CCN[C@H]1C[C@H](C)S(=O)(=O)c2sc(S(N)(=O)=O)cc21 | inactive
16 | CC[C@@]1(O)C(=O)OCc2c1cc1n(c2=O)Cc2c-1nc1ccccc1c2/C=N/OC(C)(C)C | 172 nM (active)
17 | CC[C@H](CC#N)OC(=O)N[C@@H](C)c1cccc(NC(=O)Nc2ccc(-c3cnco3)c(OC)c2)c1 | 76.9 nM (active)
18 | COc1cc2c(c(OC)c1OC)-c1ccc(OC)c(=O)cc1[C@@H](NC(C)=O)CC2 | inactive

Row | Structure (SMILES) | Potency
19 | CC(C)C[C@H](NC(=O)[C@@H](NC(=O)c1cccc(-c2ccccc2)n1)[C@@H](C)O)B(O)O | 193 nM (active)
20 | Cc1cnc(Nc2cccc(CN3CCOCC3)c2)nc1Nc1cccc(S(=O)(=O)NC(C)(C)C)c1 | inactive
21 | Cc1[nH]c2ccccc2c1CCNCc1ccc(/C=C/C(=O)NO)cc1 | 193 nM (active)
22 | CCS(=O)(=O)N1CCN(c2ccc(Nc3ncc(C(N)=O)c(NC4CC4)n3)cc2)CC1 | 17200 nM (active)
23 | COc1cc2c(cc1-c1c(C)noc1C)ncc1[nH]c(=O)n(C(C)c3ccccn3)c12 (stereo unspecified) | inactive
24 | CC(C)C[C@H](NC(=O)[C@H](Cc1ccccc1)NC(=O)c1cnccn1)B(O)O | 30.6 nM (active)
25 | CC(C)Oc1ccc2c(=O)c(-c3ccccc3)coc2c1 | 4850 nM (active)
26 | Cc1cnc(Nc2ccc(CN3CCOCC3)cc2)nc1Nc1cccc(S(=O)(=O)NC(C)(C)C)c1 | 17200 nM (active)
27 | O=C1c2c(O)ccc(O)c2C(=O)c2c(NCCNCCO)ccc(NCCNCCO)c21 | 863 nM (active)
28 | COc1cccc2c1C(=O)c1c(O)c3c(c(O)c1C2=O)C[C@@](O)(C(=O)CO)C[C@@H]3O[C@H]1C[C@H](N)[C@H](O)[C@H](C)O1 | 3850 nM (active)
29 | CC(Oc1cc(-n2cnc3ccc(CN4CCN(C)CC4)cc32)sc1C(N)=O)c1ccccc1C(F)(F)F (stereo unspecified) | 24300 nM (active)
30 | CCCCc1nc2cc(/C=C/C(=O)NO)ccc2n1CCN(CC)CC | 1720 nM (active)
31 | Cc1nc(N)nc(N)c1-c1ccc(Cl)c(Cl)c1 | 1220 nM (active)
32 | CCC(=O)N1CCN(c2ccc(-n3c(=O)ccc4cnc5ccc(-c6cnc7ccccc7c6)cc5c43)cc2C(F)(F)F)CC1 | 49.8 nM (active)
33 | CCN1CCN(Cc2ccc(-c3cc4c(NC(C)c5ccccc5)ncnc4[nH]3)cc2)CC1 (stereo unspecified) | 27300 nM (active)
34 | CCC1C(=O)N(C)c2cnc(Nc3ccc(C(=O)NC4CCC(N5CCN(CC6CC6)CC5)CC4)cc3OC)nc2N1C(C)C (stereo unspecified) | 61.1 nM (active)
35 | COc1cccc2c1C(=O)c1c(O)c3c(c(O)c1C2=O)C[C@@](O)(C(=O)CO)C[C@@H]3O[C@H]1C[C@H](N)[C@H](O[C@@H]2CCCCO2)[C@H](C)O1 | 10900 nM (active)
36 | CN1CCN(c2cccc(Nc3nc4c(-c5ccc(S(C)(=O)=O)cc5)cccn4n3)c2)CC1 | inactive
